This note sets out measurements from PubChem BioAssay (NCI).

Compounds without any hit were thinned out: in the full panel of roughly 83,000, 20% have a hit.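 96-well plates, one dose, 48 hours. Percent growth reported; active if below 10.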 A number with no mark means an inactive call. Calls of active or inactive are those of the source.

This test relates to BT-549 breast. Briefly: NCI-60 one-dose screen, 48 h (100 = growth as untreated, 0 = no growth, -100 = all killed). As to conditions: 10 µM unless noted. The method, then: Growth inhibition of the BT-549 human tumor cell line is measured as a screen for anti-cancer activity. Cells are grown in 96 well plates and exposed to the test compound for 48 hours. Compounds are tested at a single concentration, which is 10^-5 M for most compounds. The reported endpoint is percent growth (GI% or GIPRCNT), where numbers from 0 - 100% represent growth inhibition, and numbers from -100% - 0 represent cell death. For example, a value of 40 represents 60% growth inhibition. A value of 0 means no net growth occurred over the course of the experiment. A value of -40 indicates 40% of cells at the beginning of the experiment died by the end of the experiment. A value of -100 means all cells are dead at the end of the experiment.
NCI-60 Human Tumor Cell Lines Screen was performed using the standard one-dose NCI protocol, which is described in more detail at https://dtp.cancer.gov/discovery_development/nci-60/default.htm.
Compounds with GIPRCNT values below 10 were considered active. Activity score was based on GIPRCNT using the following formula: […]
Score is 0 for GIPRCNT values of 100 or above, 50 for GIPRCNT values of 0, and 100 for GIPRCNT values of -100.
For the compound `CC(C)(O)c1cncc(-c2ccc3ncnc(N4CCc5cc(F)c(Cl)cc54)c3c2)c1`, the growth is -7.34% (active).

`CCCC(=O)NC(c1ccc2c(c1)OC(F)(F)O2)c1cc(C)c2cccnc2c1O` (stereo not given): the growth was 37.9%.

For `Cc1cc(C(=O)Nc2sc3c(c2C(N)=O)CCC(=O)C3)ccc1OCCN1CCCCC1`, the growth is 129%.

As to `O=C(CSc1nc2sc3c(c2c(=O)n1-c1ccc(Cl)cc1)CCCC3)NNC(=O)Nc1cccc(C(F)(F)F)c1`, the growth was 54%.

Regarding `COc1ccc(C(=O)/C=C/c2ccc(OCc3ccc(C)cc3)c(OC)c2)cc1OC`, the growth was 73.2%.

As to `CCOC(=O)c1c(Nc2ccccc2)nn2c(-c3ccco3)c(C#N)cnc12`, the growth is 83.1%.

Turning to `C#C[C@]1(O)CC[C@H]2[C@@H]3CC=C4c5sc(Nc6ccc(Cl)cn6)nc5CC[C@]4(C)[C@H]3CC[C@@]21C`, the growth is 32.9%.

With `N#Cc1nc(-c2ccccc2)oc1N1CCC(CO)C1` (stereo not given), the growth was 95.3%.

Consider `NC(=O)c1cc(-c2ccc3ncnc(N4CCc5cc(F)c(Cl)cc54)c3c2)cnc1N`, for which the growth is -13.5% (active).

For the compound `COc1ccc(CNS(=O)(=O)/N=C2\NC(=O)NC2=C(Cl)Cl)cc1`, the growth is -8.05% (active).

`OC1CCN(CCCOc2c3ccccc3nc3c2oc2ccc(Cl)cc23)CC1`: the growth is 57.1%.

Regarding `CSc1ccc2c(c1)N(C(=O)/C(C#N)=C/c1c[nH]c3ccccc13)c1ccccc1S2`, the growth was 55.8%.

For the compound `CN(C)CCCOc1c2ccc(Cl)cc2nc2c1oc1ccc(Cl)cc12`, the growth was 45.6%.

Consider `CS(=O)(=O)c1ccc(-c2nc3ccccn3c2/C=N/Nc2nc(-c3ccc(Br)cc3)cs2)cc1`, for which the growth was 114%.

For the compound `COc1cc2nc(-c3ccc(Cl)cc3)cc(OCCCNCC3CCCO3)c2cc1OC` (stereo not given), the growth was 87.7%.

Take `CCOC(=O)c1c(NC(=O)c2cccc(C(F)(F)F)c2)sc2cc(O)ccc12`: the growth is 89.7%.

Turning to `COc1ccc(/C=C2\SC(=Nc3cc(C)on3)NC2=O)cc1`, the growth was 88.1%.

Consider `Clc1ccc2c(NCCCn3ccnc3)c3oc4ccc(Cl)cc4c3nc2c1`, for which the growth was 88.1%.

Take `O=C(CSc1nc2sc3c(c2c(=O)n1-c1ccc(Cl)cc1)CCCC3)NNC(=O)Nc1ccc(Cl)c(C(F)(F)F)c1`: the growth was 69%.

In the case of `CC(C)Sc1nc(Nc2ccc(S(N)(=O)=O)cc2)c(C#N)c(-c2ccc(F)cc2)n1`, the growth was 53.3%.

As to `Cc1cc2nc3c4cc(Cl)ccc4n(CC(=S)NCCN(C)C)c3nc2cc1C`, the growth was 75%.

With `COC(=O)c1ccc(NC(=S)N2CCc3ccc([N+](=O)[O-])cc3C2)cc1O`, the growth was 101%.

As for `N=C1CC(=O)NN1C(=O)CSc1nc2sc3c(c2c(=O)n1-c1ccc(Cl)cc1)CCCC3`, the growth is 102%.

In the case of `[Cl][Ru].c1ccc(-c2cccc(-c3ccccn3)n2)nc1.c1ccc(-c2ccnc3c2ccc2c(-c4ccccc4)ccnc23)cc1`, the growth was 7.88% (active).

`CCN(CC)c1ccc(C=O)c(OCc2cn(CC(=O)Nc3ccc(Cl)cc3)nn2)c1`: the growth was 81.4%.

Regarding `O=C(N/N=C/c1ccc(Br)s1)c1[nH]c2ccc(Br)cc2c1-c1ccccc1`, the growth was -11.8% (active).

For the compound `Cn1ccnc1C(=O)/C=C/c1ccc(NC(=O)Nc2ccc(Cl)cc2)cc1`, the growth is 63.6%.

For the compound `COc1ccccc1C(=O)CSc1nc(Nc2ccc(S(N)(=O)=O)cc2)c2ccccc2n1`, the growth is 111%.

As to `Nc1cc(-c2c[nH]c3ccc(F)cc23)nc2cc(-c3c[nH]c4ccc(F)cc34)nn12`, the growth was 103%.

With `CCOc1ccc2nc(NC(=O)c3ccc(C(F)(F)F)cc3)sc2c1`, the growth was 98.5%.

Consider `O=C1Nc2cc(Cl)ccc2/C1=C\c1ccc(OCc2ccc(Br)cc2F)cc1`, for which the growth was -69.3% (active).

`O=C(NNc1nc2cc(F)ccc2n2c(CN3CC4(COC4)C3)ccc12)c1cnccn1`: the growth was 36.4%.

Regarding `Cc1cc(=O)oc2cc(OCCCOc3ccc(/C=C/C(=O)Nc4ccc(Cl)cc4)cc3)ccc12`, the growth was 64.4%.

With `CCCC(=O)NC(c1cccc(N(C)C)c1)c1cc(C)c2cccnc2c1O` (stereo not given), the growth was 78.4%.

On to `Cn1cc(-c2cc(N)n3nc(-c4cn(C)c5ccc(Cl)cc45)cc3n2)c2cc(Cl)ccc21`, for which the growth is 117%.

As to `CCOC(=O)c1c(Nc2ccccc2)nn2c(N)c(C#N)c(-c3ccc(Cl)cc3)nc12`, the growth is 96.7%.

For the compound `N#Cc1nc(-c2ccccc2)oc1S(=O)(=O)N1CCN(CCc2ccccn2)CC1`, the growth was 107%.

On to `Cc1ccc(-c2nc(C(Cl)Cl)nc3cc(-c4ccccc4)nn23)cc1`, for which the growth was 53.6%.

As to `COC(=O)C(C)NS(=O)(=O)/N=C1\NC(=O)NC1=C(Cl)Cl` (stereo not given), the growth is 109%.

As to `Clc1ccc2oc3c(OCCCn4ccnc4)c4ccccc4nc3c2c1`, the growth was 95.7%.
